A selection: hits, their analogues and other compounds. The true share with any hit is near 4.2%.
GDH-TPI counter: GDH-TPI coupled enzyme inhibition counter-screen; GDH-TPI coupled enzyme counterscreen, NADH absorbance; inhibition, % at 4.8 µM; 1.2% of 360,000 active; AID 588335
RecA splice inh: blocks M. tuberculosis RecA intein splicing | inhibition, % (no concentration beside the values) | P9WHJ3 | cell-free RecA intein splicing, fluorescence | 0.75% of 290,000 active; in the data active = inhibition above about 30%
CCHF vOTU inh-1: blocks the CCHF virus ovarian tumor domain protease; CCHFV vOTU protease, Pep-AMC fluorescence; inhibition, % at 11.5 µM; 0.55% of 370,000 active; AID 651958
Mtb FBA inh: inhibits M. tuberculosis FBA enzyme; 2.3% of 360,000 active; inhibition, % at 1 µM; purified M. tuberculosis FBA, fluorescence read-out; in the data active = inhibition above about 27%
Target sequence (P9WQA3 whole entry, looked up): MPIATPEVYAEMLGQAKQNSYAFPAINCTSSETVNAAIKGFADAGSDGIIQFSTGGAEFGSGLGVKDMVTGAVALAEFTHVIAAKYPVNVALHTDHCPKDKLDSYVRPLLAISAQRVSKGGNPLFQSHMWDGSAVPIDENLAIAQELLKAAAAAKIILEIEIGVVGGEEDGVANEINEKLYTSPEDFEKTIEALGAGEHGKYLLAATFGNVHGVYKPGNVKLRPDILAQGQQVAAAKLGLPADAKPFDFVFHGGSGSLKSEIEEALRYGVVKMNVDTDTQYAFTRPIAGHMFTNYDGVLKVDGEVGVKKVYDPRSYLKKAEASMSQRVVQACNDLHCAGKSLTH
CCHF vOTU inh-2: confirmation of CCHF virus vOTU protease inhibitors | AID 686976 | shares compounds with CCHF vOTU inh-1 | 17% of 1,900 active | inhibition, % at 11.5 µM | Recombinant CCHFV vOTU, Pep-AMC fluorescence
Hits are given with their value; 0 = inactive; - = no result given. Rule as the data show it, unless noted: active = inhibition above about 30%; inactive = the rest.

SMILES | GDH-TPI counter | RecA splice inh | CCHF vOTU inh-1 | Mtb FBA inh | CCHF vOTU inh-2
O=c1[nH]c(CN2CCc3ccccc3C2)nc2ccccc12 | 0 | 0 | 44.2 | 0 | 0
COc1ccc(NC(=O)c2cnc(SC)nc2C)c(OC)c1 | 0 | 0 | 0 | 0 | -
OC(c1ccc(Cl)c(Cl)c1)c1ncc(-c2ccccc2C(F)(F)F)[nH]1 (stereo not given) | 0 | - | 34.1 | 0 | 0
O=C(O)COc1ccccc1/C=N/Nc1ccc(S(=O)(=O)Nc2ccc(Cl)cc2)cc1[N+](=O)[O-] | 0 | 0 | 37 | 0 | 0
CCC(=O)NC(c1cccs1)c1cc([N+](=O)[O-])c2cccnc2c1O (stereo not given) | 0 | 0 | 38.2 | 0 | 33.0
CCOC(=O)Cc1nnc(Nc2cc(C)ccc2C)c2ccccc12 | 0 | 0 | 31 | 0 | 0
O=C(Nc1ccc2c(c1)OCO2)c1c[nH]c(=O)n(-c2ccc(F)cc2)c1=O | 0 | 0 | 0 | 0 | -
Cc1cc(C)c(S(=O)(=O)Nc2nnc(CC(C)C)s2)c(C)c1 | 0 | 0 | 30.0 | 0 | 0
CC(C)C[C@H](NC(=O)c1[nH]cnc1C(=O)N[C@@H](C)C(=O)OC(C)(C)C)C(=O)OC(C)(C)C | 0 | 0 | 30.3 | 0 | 32.2
NC(=O)c1sc2nc3c(c(-c4ccco4)c2c1N)CCC3 | 0 | 0 | 49 | 0 | 0
Cc1cc([N+](=O)[O-])ccc1NC(=O)CCC(=O)N1CCCC1 | 0 | 0 | 0 | 0 | -
COc1ccc(-c2cn(Cc3ccc(C(N)=O)cc3)c(CCN)n2)cc1 | 0 | - | 0 | 0 | -
CC(C)NC(=O)N(C)C[C@H]1Oc2ccc(NC(=O)CCC(F)(F)F)cc2C(=O)N([C@H](C)CO)C[C@@H]1C | 0 | - | 0 | 0 | -
CCOC(=O)c1ccccc1NC(=O)C1CC(=O)N(C(C)(C)C)C1 (stereo not given) | 0 | 0 | 0 | 0 | -
CC(=C\c1ccccc1)/C=C1/SC(=S)N(C(C(=O)O)C(C)C)C1=O (stereo not given) | 0 | 0 | 32 | 0 | 0
CN(C1=C(NC(=O)c2ccc(Cl)cc2)C(=O)c2ccccc2C1=O)c1ccccc1 | 0 | 43 | 45 | 0 | 0
Cc1ccc(S(=O)(=O)N2[C@@H](c3ccc(Cl)cc3)C(C(=O)O)=C[C@H]2CC2CCCC2)cc1 | 0 | - | 30.6 | 0 | 0
O=C(Nc1cc(Cl)ccc1-n1cncn1)C1CC1 | 0 | 0 | 0 | 0 | -
CCCCCCCCCCOC(=O)Cn1c(COc2ccc(Cl)cc2)[n+](C)c2ccccc21 | 0 | 0 | 46 | 0 | 56
CC(=O)c1cccc(OC(=O)Oc2cccc(C(C)=O)c2)c1 | 0 | - | 0 | 0 | -
Cc1c(CCC(=O)N2CCC(C(=O)O)CC2)c(=O)oc2cc3oc4c(c3cc12)CCCC4 | 0 | - | 0 | 0 | -
COc1ccc(OC)c(NC(=O)CSc2nc(O)cc(=O)n2CC(C)C)c1 | 0 | - | 32.5 | 0 | 0
CCOC(=O)C1=C[C@@H](c2ccccc2)N(S(=O)(=O)c2ccc(C)cc2)[C@H]1c1ccc(OC)cc1 | - | - | 0 | 0 | -
c1ccc(Cn2ccc3ccc(-c4ccc5ccn(Cc6cccc(-c7cccs7)c6)c5c4)cc32)cc1 | - | - | 0 | - | -
CCc1nnc(N/N=C/c2c(F)cccc2Cl)n1N | 0 | 0 | 87 | 0 | 0
SMILES | GDH-TPI counter | RecA splice inh | CCHF vOTU inh-1 | Mtb FBA inh | CCHF vOTU inh-2
Cc1ccc(S(=O)(=O)NCCOc2cc(C)ccc2C)cc1 | 0 | 0 | 30 | 0 | 0
COc1ccc(OC)c(/C=N/Nc2nncn2/N=C/c2cc(OC)ccc2OC)c1 | 0 | 0 | 32.3 | 0 | 0
COc1ccc(C(=O)N2CCCC(C)(C(=O)NS(=O)(=O)C3CC3)C2)cc1 (stereo not given) | 0 | - | 0 | 0 | -
Cc1[nH][nH]c(=O)c1C(c1c(C)[nH][nH]c1=O)c1cn(C)c2ccccc12 | 0 | - | 44.1 | 0 | 0
COc1cc(/C=C2/NC(=O)N(Cc3ccccc3F)C2=O)cc(OC)c1O | 0 | - | 40.5 | 0 | 0
COc1cccc(OCc2cc(C(=O)N(C)C3CCOCC3)no2)c1 | 0 | 0 | 29.7 | 0 | 0
COCCOc1ccc(C(F)(F)F)cc1NC(=O)CN1C(=O)NC(C)(c2ccc3c(c2)OCO3)C1=O (stereo not given) | 0 | 0 | 30.8 | 0 | 0
CCS(=O)(=O)c1nc(S(=O)(=O)c2ccc(C)cc2)c(N2CCCCCC2)s1 | 0 | - | 0 | 0 | -
COc1ccc2c(n1)Sc1nc3ccccc3nc1N2 | 0 | 0 | 59.5 | 0 | 0
CCOc1ccc2oc(C(=O)N(CC)CC(=O)Nc3c(F)cccc3F)c(C)c2c1 | 0 | 0 | 0 | 0 | -
O=C(O)/C=C/c1ccc(S(=O)(=O)Nc2ccc3[nH]c(=O)[nH]c3c2)cc1 | 0 | 0 | 33 | 0 | 0
O=C(COC(=O)c1nc(Cl)ccc1Cl)NC1CCCCCC1 | 0 | 0 | 0 | 0 | -
CCCCCCCCN1C(=O)[C@@H](CC(=O)NCCC(C)C)C[C@@]2(C(=O)OC)C1=C[C@H](C(C)C)O[C@@H]2C1CC1 | - | - | 34.5 | - | 0
Cc1c(C(=O)Nc2nccs2)sc2nc(-c3cccs3)cc(C(F)(F)F)c12 | 0 | 0 | 0 | 0 | -
O=C(Nc1cccc2ccccc12)c1ccc([N+](=O)[O-])cc1 | 0 | 0 | 0 | 0 | -
COc1ccc(CNC(=O)Cn2c(=O)n(CC(=O)N3CCCCC3)c(=O)c3sccc32)cc1 | 0 | 0 | 0 | 0 | -
Cc1cc(OCc2cc(C(=O)N(C)Cc3nonc3C)no2)cc(C)c1Cl | 0 | 0 | 31.2 | 0 | 0
Nc1cc([N+](=O)[O-])cc2oc(-c3ccccc3)cc12 | 0 | 0 | 32 | 0 | 0
CCOC(=O)[C@]12Cc3c(cc(OC)c(OC)c3OC)[C@H]1N(C)C(=O)c1ccccc12 | - | - | 0 | - | -
CC(=O)NN1C(=O)/C(=C\c2ccc(O)cc2)SC1=S | 0 | 0 | 0 | 0 | -
Cc1nn(CC#N)c(=O)n1-c1ccc(C(C)C)cc1 | 0 | 0 | 0 | 0 | -
Cc1ccc([C@H]2C[C@H](n3cc(C4CC4)nn3)[C@@H](O)CN2CC2CCCCC2)cc1 | 0 | - | 0 | 0 | -
Cc1ccc(Nc2cc(-n3nc(C)cc3C)ncn2)c(C)c1 | 0 | 0 | 0 | 0 | -
Cc1noc(C)c1C(=O)OCC(=O)Nc1ccc(N2CCOCC2)cc1 | 0 | - | 31.7 | 0 | 0
Cc1ccc2[nH]c(CSc3ccccc3)cc(=O)c2c1 | 0 | 0 | 0 | 0 | -
SMILES | GDH-TPI counter | RecA splice inh | CCHF vOTU inh-1 | Mtb FBA inh | CCHF vOTU inh-2
Cc1cccc(N=C2NC(=O)C(CO)(CO)S2)c1 | 0 | 0 | 0 | 0 | -
COC(=O)C1CN(Cc2ccc(Cl)cc2)CCS(=O)(=O)N1Cc1cn(Cc2ccc(C)cc2)nn1 (stereo not given) | - | - | 0 | - | -
N#CC(c1ccc(Cl)cc1)N1CCOCC1 (stereo not given) | 0 | - | 0 | 0 | -
O=C(c1nc[nH]c1C(=O)N1CCc2ccccc2C1)N1CCc2ccccc2C1 | 0 | - | 43.3 | 0 | 0
COc1cc(/C=C/C(=O)N2CCN(c3ccccn3)CC2)cc(OC)c1OC | 0 | 0 | 0 | 0 | -
Cc1ccc(S(=O)(=O)NC(=O)C2(C)CCN2C(=O)Cc2ccc(C(C)(C)C)cc2)cc1 (stereo not given) | 0 | - | 0 | 0 | -
COc1ccc(NC(=O)c2ccc(OCC3CCCO3)cc2)cc1OC (stereo not given) | 0 | - | 38 | 0 | 0
O=C1c2ccccc2CCc2ccccc21 | 0 | - | 0 | 0 | -

Assay outcomes deposited in PubChem by several laboratories.
